Screening results as filed in PubChem BioAssay.
Rows were chosen to be rich in hits. Some 0.48% of all compounds tested hit in one or more screens of this group.
NR5A2 inv ag: inverse agonists of human LRH-1 (NR5A2); O00482; AID 602396; HEK293T StAR-luciferase reporter, LRH-1 transfected, 24 h; 0.13% of 360,000 active; inhibition, % at 3.6 µM;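 active = inhibition above the mean inhibition of all tested compounds plus 3 SD, cut at about 73% in these data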
NCOA3 inh: human NCOA3 inhibition | inhibition, % at 3.6 µM | Q9Y6Q9 | 0.17% of 360,000 active | AID 588352 | HEK293 GAL4-SRC3 luciferase reporter, luminescence;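 active = inhibition above a per-campaign cutoff, the mean of all compounds plus 3 SD, cut at about 60% in these data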;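 note: higher means less SRC3-driven luciferase light from the GAL4 reporter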
SRC2 inh: human SRC2 (NCOA2) inhibition; Q15596; HEK293 GAL4-SRC2 luciferase reporter, luminescence; inhibition, % at 9 µM; 0.17% of 370,000 active; AID 651957;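 active = inhibition above the mean inhibition of all tested compounds plus 3 SD, set per campaign, cut at about 52% in these data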
LGR2 inh: blocks bursicon-induced cAMP signaling via Drosophila LGR2; 0.35% of 380,000 active; HEK293 LGR2, CRE-luciferase, bursicon-stimulated, 4 h; inhibition, % at 9.99 µM;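 active = drop in luminescence signal, shown as inhibition above about 50% in the replicate tests, limit read from the data, passing the limit was not always enough; inconclusive = probably only some replicates passing the limit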;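 note: agonist challenge used bursicon conditioned medium at about half maximal strength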
SRC1 inh: inhibitors of human steroid receptor coactivator 1 (SRC1); Q15788; HEK293 GAL4-SRC1 luciferase reporter, luminescence; inhibition, % at 3.6 µM; 0.12% of 360,000 active; AID 588354;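 active = inhibition above the campaign mean plus 3 SD, with each screening campaign given its own cutoff, cut at about 60% in these data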
Numbers stand for hits; – = inactive; ? = inconclusive; · = not tested or not shown; + = active, no number.

SMILES	NR5A2 inv ag	NCOA3 inh	SRC2 inh	LGR2 inh	SRC1 inh
CC(=NNC(=S)Nc1ccccc1Cl)c1ccccn1	74	63	–	–	66
O=C1CC(c2ccc3c(c2)OCO3)Sc2nc3ccccc3n21 (centres undefined)	–	–	–	54	–
CCOC(=O)c1c(C)nn(-c2ccc(NC(=O)/C=C/C(=O)O)cc2)c1C	–	–	61	·	–
COc1ccc(/C=N/NC(=S)Nc2cccc(C(=O)O)c2)cc1OC	–	–	–	82	–
CCOC(=O)c1c(C)nn(-c2ccc(NC(=O)c3cccs3)cc2)c1C	–	–	–	–	–
C[C@H]1CN([C@@H](C)CO)S(=O)(=O)c2ccc(-c3cccnc3)cc2O[C@@H]1CN(C)C(=O)C1CC1	·	·	·	–	·
Cc1ccc(C(=O)Nc2ccc3c(c2)OCCO3)c(C)c1	–	–	–	93	–
CCc1nnc(NC(=O)C2Cc3ccccc3CN2S(=O)(=O)CC)s1 (centres undefined)	–	–	–	–	–
CO[C@@H]1CN(C)C(=O)c2cc(NS(C)(=O)=O)ccc2OC[C@@H](C)N(C)C[C@@H]1C	·	·	·	–	·
C[C@H](CO)N1C[C@H](C)[C@H](CN(C)S(=O)(=O)c2ccccc2)Oc2ccc(NS(C)(=O)=O)cc2CC1=O	·	·	·	–	·
O=C(Nc1ccc2c(c1)OCO2)Nc1ccc2c(c1)OCO2	–	–	–	–	–
C(=Cc1nc2ccccc2o1)c1ccc2c(c1)OCO2	–	–	–	81	–
C=CC(=O)N1C/C(=C/c2ccc(Cl)cc2)C(=O)/C(=C\c2ccc(Cl)cc2)C1	–	–	60	104	–
COc1ccc(-c2cc(=O)c3cc(O)ccc3o2)cc1	–	–	–	–	–
COc1cc(OC)cc(-c2cc3cc4c(cc3cn2)OCO4)c1	–	–	·	·	–
Cc1ccc2nc(-c3ccc(NC(=O)COC(=O)c4ccc([N+](=O)[O-])o4)cc3)sc2c1	–	–	–	83	–
O=C(c1cc(-c2ccccc2Cl)nc2ccc(Br)cc12)N1CCN(c2ccccn2)CC1	–	–	–	68	–
CC(=NNC(=S)N1CCCCC1)c1ccccn1	–	–	–	–	–
COc1ccc(-c2cc3cc4c(cc3cn2)OCO4)cc1	–	–	–	65	–
C=CC(=O)N1C/C(=C/c2ccccc2)C(=O)/C(=C\c2ccccc2)C1	–	–	67	100	–
C[C@@H]1CN([C@H](C)CO)S(=O)(=O)c2ccc(-c3ccc(F)cc3)cc2O[C@H]1CN(C)Cc1cccc(F)c1	·	·	·	–	·
CS(=O)(=O)c1ccc(C(=O)OCC(=O)NC(=O)C2CCCCC2)cc1[N+](=O)[O-]	–	–	–	60	–
Cc1ccccc1N=CC1=C(O)c2ccccc2C1=O	–	–	–	101	–
CN1[C@@H]2Cn3c(ccc(-c4ccncc4)c3=O)[C@H]1[C@@H](C(=O)NCC1CCCCC1)[C@@H]2CO	·	·	·	–	·
CC(=O)Nc1ccc(/C=C/c2nc3ccccc3o2)cc1	–	–	–	–	–
SMILES	NR5A2 inv ag	NCOA3 inh	SRC2 inh	LGR2 inh	SRC1 inh
O=C(Nc1ccc(NC(=O)c2ccccn2)cc1)C(=O)Nc1ccc2c(c1)OCCO2	–	–	–	–	–
Oc1ccccc1N=Nc1ccccc1O	–	69	–	–	–
COCCN=C1NN=C(c2cc(C)n(CC3CCCO3)c2C)CS1 (centres undefined)	–	–	–	–	–
CCN(CC)c1ccc(C2NC(=O)c3ccccc3N2)cc1 (centres undefined)	–	–	–	88	–
Cc1ccc(NC(=O)COC(=O)c2ccco2)cc1	–	–	–	–	–
O=[N+]([O-])c1cccnc1S(=O)(=O)c1ccccc1	–	–	–	–	–
Nc1c(C(=O)N2CCOCC2)sc2nc3c(cc12)CCC3	–	–	–	–	–
CCOc1cc(/C=N/N=C(N)N)ccc1OCc1ccc(Cl)cc1	–	–	–	53	–
O=C(NCCc1ccccc1F)c1ccc2c(c1)ncn2C1CCCCC1	·	·	–	·	·
COc1nc(OC)nc(Oc2ccc(Cl)cc2[N+](=O)[O-])n1	–	–	–	–	–
NS(=O)(=O)c1ccc(Sc2nc3ccccc3s2)c([N+](=O)[O-])c1	–	62	–	·	–
CCOc1cccc(/C=N/NC(=S)Nc2ccccc2[N+](=O)[O-])c1O	79	80	60	83	84
COc1ccc(N=[N+]([O-])c2ccc(OC)cc2)cc1	–	–	–	72	–
O=C1/C(=C/c2ccccc2[N+](=O)[O-])COc2ccccc21	–	–	–	91	–
O=C(NCc1cc(C(F)(F)F)ccc1Cl)c1cccc2c1C(=O)c1ccc(N3CCC(N4CCCCC4)CC3)cc1S2(=O)=O	–	–	–	+	–
C=CCNC(=S)N/N=C(\C)c1ccccn1	101	–	–	·	–
CCN(CC)S(=O)(=O)c1cccc(C(=O)N/N=C(\C)c2ccc(O)cc2O)c1	–	70	–	–	–
CCCOc1ccc(F)cc1-c1cc(C(=O)Nc2ccc(OC)nc2)[nH]n1	–	–	·	·	–
C=CCN=C1NN=C(c2cc(C)n(CC=C)c2C)CS1	–	70	58	–	71
CCCN1C[C@H](C)[C@@H](OC)CN(C)C(=O)c2ccc(NC(=O)C3CCC3)cc2OC[C@@H]1C	·	·	·	–	·
C[C@@H]1CCc2cnnn2COC[C@@H](Cc2ccccc2)NC1=O	·	·	·	–	·
O=C(c1cc(-c2ccncc2)nc2ccc(Br)cc12)N1CCN(c2ccccn2)CC1	–	–	–	·	–
COc1ccc(NC(=O)/C(Cl)=C(/Cl)S(=O)Cc2ccc(Cl)cc2)cn1 (centres undefined)	–	–	64	101	–
O=C1CC(c2ccccc2)Sc2nc3ccccc3n21 (centres undefined)	–	–	–	–	–
C/C(=C\CNc1ncnc2nc[nH]c12)CO	–	–	–	–	–
SMILES	NR5A2 inv ag	NCOA3 inh	SRC2 inh	LGR2 inh	SRC1 inh
O=[N+]([O-])c1ccc(CS(=O)c2ccccc2)cc1 (centres undefined)	–	–	–	·	–
O=C(Nc1nc2ccccc2[nH]1)c1ccc(F)cc1	–	–	–	–	–
O=C(Nc1ccc(N2CCCCC2)cc1)c1ccccn1	–	71	·	·	64
COc1cccc(NC(=O)N[C@@H]2C=C[C@H](CC(=O)Nc3ccccc3)O[C@@H]2CO)c1	·	·	·	–	·
COc1ccc(C=NNC(=S)Nc2ccc(F)cc2)cc1OC	–	–	–	50	–
O=C1c2ccccc2C(=O)c2c(NCc3cccnc3)cccc21	–	–	–	·	–
